# Assay results published in ChEMBL document CHEMBL4513216, “Probing the Open Global Health Chemical Diversity Library for Multistage-Active Starting Points for Next-Generation Antimalarials” (ACS Infect Dis, 2020).
# Hit rate of the full screen: of about 69,000 compounds, about 8,600 (12%) showed an effect of 50% or more. For the sample, strong results were picked, then their nearest neighbours and some compounds at random.
# Tested on: Plasmodium berghei
# Assay: Screen against P. berghei liver stage (PbLuc), transformed with Luciferase, at 10uM
# Type: functional, HepG2
# Conditions: tested at 10 uM
row,SMILES,INHIBITION [%]
1,COCCO[C@@H]1CCN(C(=O)c2ccc(C)o2)[C@@H]1Cc1cnn(C)c1,21.6
2,CCSc1cc(C(=O)NCc2ccccc2O)ccn1,34.7
3,CC(C)(C)c1nccc(N2CCC(OCCN3CCCCC3)C2)n1 (centres undefined),66.5
4,Cc1cc(C2CCN(S(=O)(=O)c3cn(C)cn3)CC2)ccn1,17.1
5,Cc1ccc(CN(CCN(C)C)Cc2ccnn2C2CCCCO2)o1 (centres undefined),15.5
6,COc1ccccc1CN(Cc1nc(C)no1)C1CC1,17.4
7,O=C(NCCCO)c1nnsc1-c1ccc(Cl)cc1,31.7
8,Cc1ccc2nc(C)c(C)c(C(=O)N3CCC4(CCO4)CC3)c2c1,33.3
9,COc1cc(NCc2ccc(Cl)cc2)c(-c2nn[nH]n2)cc1OC,22.6
10,CN(Cc1ccco1)C(=O)CN1CCCC1Cn1cncn1 (centres undefined),-4.16
11,Cc1cc(CNC(=O)NC(C)c2ccncc2)no1 (centres undefined),11.8
12,CNC(=O)Cc1cc2nccc(-c3c(OC)cccc3OC)n2n1,45.6
13,CSCC(C)(O)CNc1cccc(F)c1C(C)=O (centres undefined),21.8
14,Cn1nccc1C(=O)NC(C)(C)c1noc(C(C)(C)C)n1,12.7
15,CN(Cc1noc(C2CC2)n1)C1CCN(Cc2nnc(C3CC3)o2)C1 (centres undefined),51.6
16,c1cc(CN2CCC3(CC2)COC(COCC2CC2)C3)co1 (centres undefined),-17.1
17,c1ccc(C(CC2CN(Cc3ncc[nH]3)CCO2)c2ccccc2)cc1 (centres undefined),43.9
18,Cc1noc(C)c1CC(=O)N1CCCC(Cn2ccnc2C)C1 (centres undefined),44.7
19,COc1ccc(OCCc2sc(C3(O)CCCNCC3)nc2C)cc1 (centres undefined),52.3
20,CCCN(CC(F)F)C(=O)CCc1c(C)nc2cc(O)nn2c1C,4.1
21,Nc1ncnc2c1ncn2[C@H]1CCN(Cc2ccsc2)CC[C@@H]1O,17.4
22,CN1CCN(c2ncccn2)CC1C(N)=O (centres undefined),-7.66
23,Cc1[nH]c2ccc(CNc3cc(C(N)=O)ccn3)cc2c1C,16.9
24,c1cc(-c2cn[nH]c2)ccc1CN1CCNCC1,14.6
25,CN1C[C@@H]2COC[C@]2(C(=O)NCCc2cccs2)C1,34.6

row,SMILES,INHIBITION [%]
1,CCCOc1ccccc1CN[C@@H]1CCC[C@H]1Cc1cc(C)no1,54.5
2,Cc1nnc(SCCNc2cc(C3CC3)ncn2)s1,4.52
3,CN(Cc1cccc(Cl)c1)S(=O)(=O)N1CCOCC1,-14.2
4,CC(=O)N1CC[C@H]2OCC[C@@H](C(=O)Nc3cccnc3C)[C@@H]2C1,-1.28
5,CCCN(Cc1nc(-c2ccc(F)c(OC)c2)oc1C)CC1CCCO1 (centres undefined),-12.1
6,Cc1noc(C)c1CN1CCN(Cc2nc(C3CC3)no2)CC1,72.2
7,CC1(C)CNC(=O)c2nc(CCCN3CCCC3)[nH]c2C1,83.2
8,COCc1ccc(C(=O)N2CCCN(Cc3ccc(F)cc3)CC2)s1,14.3
9,CCCc1cc(C(=O)N(C)Cc2cccc3ncccc23)n(C)n1,46.8
10,CN1CC2(CCCN(c3nc(N)nc4c3CCCC4)C2)OC1=O (centres undefined),45.6
11,Cc1ccc(C(C)N(C)Cc2nc3c(cnn3C)c(=O)[nH]2)s1 (centres undefined),-30.38
12,Cc1cccc(N2CCC(N3CCCC4(CN(C)C(=O)O4)C3)CC2)c1C (centres undefined),36.7
13,O=C(CN1CCOCC1)Nc1cc(C(F)(F)F)ccc1-n1cccc1,42.6
14,CCOc1cc(CNC(=O)NCc2nc(C)c(C)s2)ccn1,30.1
15,O=C1CC[C@H]2[C@H](CCN2C(=O)N2CCCC2)N1Cc1ccncc1,41.2
16,CC(=O)N1CC(=O)N(c2ccccc2)CC12CCN(CC1CC1)C2 (centres undefined),27.9
17,Cn1cccc(NC(=O)NCCOCc2ccccc2)c1=O,28.5
18,CCn1ncc(CN2CCC(O)(Cn3ccc4ncccc43)CC2)c1C,19.6
19,Cc1nc(C)n(CC2CN(CC(=O)Nc3ccncc3)CCO2)n1 (centres undefined),64.1
20,CC1CN(C)CCN1C(=O)c1cccn1Cc1ccncc1 (centres undefined),8.08
21,CCc1ncc(-c2nccn2-c2cccc(CC(=O)O)c2)cn1,16.3
22,COCc1nc(C2CC2)nn1-c1cccc(F)c1,-19.8
23,Cc1ccc(N2CC[C@H]3CO[C@H](CN(C)Cc4ccco4)[C@H]3C2)nn1,53.4
24,CC(C)(C)N1CCN(C(=O)Nc2cc(C(F)(F)F)c[nH]c2=O)CC1,33.3
25,O=C(CCc1ccccc1)N1C[C@@H]2CN(Cc3ccoc3)CCO[C@@H]2C1,29.9

row,SMILES,INHIBITION [%]
1,N#Cc1ncn(CCS(=O)(=O)c2ccccc2)n1,65.4
2,CCn1cc(CN(C)Cc2cnn(-c3ccc(F)cc3)c2)cn1,17
3,NC1CCN(C2CCN(c3ccc(-c4ccco4)cc3)CC2)CC1,65
4,Cc1c(OCC(=O)NCc2ccccc2)c(=O)ccn1C,57.3
5,CCc1ccccc1CNC(=O)CCc1cnn(C)c1,16.6
6,CCS(=O)(=O)NCCCNc1ncnc2cc(F)c(F)cc12,-30.5
7,Cc1cc(C)c(CNC(=O)C(C)Oc2ccccc2C#N)c(=O)[nH]1 (centres undefined),37.9
8,CC1CN(C)CCN1C(=O)c1ccn(-c2cccc(Cl)c2)n1 (centres undefined),10
9,CNC(=O)C1(c2cnccn2)CCCN1C(=O)c1c(F)cccc1F (centres undefined),34
10,CCCN1CCC(Cc2noc(-c3ncccc3C)n2)CC1,12.9
11,COc1ccccc1CCN(C)Cc1nc(N)nc(N(C)C)n1,34.1
12,COC(=O)CN1CCCN(C(=O)CCOc2cccc(C)c2C)CC1,29.7
13,O=C1CCC2(CCN(Cc3ncccn3)CC2)CN1CCCO,-33.5
14,CC(=O)Nc1ccc(CCC2(NC(=O)C3CC3)CCCCC2)cn1,59.2
15,CC(=O)N(C)C1CCC2(CC1)CNC(=O)c1cc(C)ccc1O2 (centres undefined),-20.2
16,Cn1cc(CN2CCC3(CCCCN3S(C)(=O)=O)CC2)cn1,27.6
17,c1ccc2nc(N3CCCC3c3nnc4n3CCCCC4)cnc2c1 (centres undefined),42.8
18,COc1cccc(C(CO)NC(=O)NC(C)C)c1 (centres undefined),91.1
19,CC(C)c1nc(CN2CCN(C(=O)CC3CCCCC3)CC2)no1,-3.21
20,Cc1nn(C)c(C)c1C1CCCN1CC(=O)N(C)c1nccs1 (centres undefined),5.91
21,Cc1nc2cc(C3CCOCC3)nn2c(NCC2COCCO2)c1C (centres undefined),32.75
22,CCn1nc(C)c(S(=O)(=O)Nc2cccc(C(=O)O)c2C)c1C,62.4
23,Cc1cccc(NC(=O)C2CSCN2C(=O)c2cnccn2)c1C (centres undefined),33.35
24,CC1(C)[C@@H]2CC=C(CN3CCCn4nc(CCC(=O)O)cc4C3)[C@H]1C2,59.1
